Measured values taken from article PMC4336329 (PLoS ONE, 2015).
About 14,000 (4.5%) of roughly 310,000 compounds showed an effect of 50% or more. The effect is printed as a negative number. The list comes from a sample in which strong results are over-represented; it also holds similar structures and randomly drawn compounds.

biological target: human ether-à-go-go-related gene (hERG) potassium channel (human, UniProt Q12809); test: primary screen, population patch clamp on CHO cells stably expressing hERG; higher = less effect of the substance
Sequence (Q12809 whole entry, looked up): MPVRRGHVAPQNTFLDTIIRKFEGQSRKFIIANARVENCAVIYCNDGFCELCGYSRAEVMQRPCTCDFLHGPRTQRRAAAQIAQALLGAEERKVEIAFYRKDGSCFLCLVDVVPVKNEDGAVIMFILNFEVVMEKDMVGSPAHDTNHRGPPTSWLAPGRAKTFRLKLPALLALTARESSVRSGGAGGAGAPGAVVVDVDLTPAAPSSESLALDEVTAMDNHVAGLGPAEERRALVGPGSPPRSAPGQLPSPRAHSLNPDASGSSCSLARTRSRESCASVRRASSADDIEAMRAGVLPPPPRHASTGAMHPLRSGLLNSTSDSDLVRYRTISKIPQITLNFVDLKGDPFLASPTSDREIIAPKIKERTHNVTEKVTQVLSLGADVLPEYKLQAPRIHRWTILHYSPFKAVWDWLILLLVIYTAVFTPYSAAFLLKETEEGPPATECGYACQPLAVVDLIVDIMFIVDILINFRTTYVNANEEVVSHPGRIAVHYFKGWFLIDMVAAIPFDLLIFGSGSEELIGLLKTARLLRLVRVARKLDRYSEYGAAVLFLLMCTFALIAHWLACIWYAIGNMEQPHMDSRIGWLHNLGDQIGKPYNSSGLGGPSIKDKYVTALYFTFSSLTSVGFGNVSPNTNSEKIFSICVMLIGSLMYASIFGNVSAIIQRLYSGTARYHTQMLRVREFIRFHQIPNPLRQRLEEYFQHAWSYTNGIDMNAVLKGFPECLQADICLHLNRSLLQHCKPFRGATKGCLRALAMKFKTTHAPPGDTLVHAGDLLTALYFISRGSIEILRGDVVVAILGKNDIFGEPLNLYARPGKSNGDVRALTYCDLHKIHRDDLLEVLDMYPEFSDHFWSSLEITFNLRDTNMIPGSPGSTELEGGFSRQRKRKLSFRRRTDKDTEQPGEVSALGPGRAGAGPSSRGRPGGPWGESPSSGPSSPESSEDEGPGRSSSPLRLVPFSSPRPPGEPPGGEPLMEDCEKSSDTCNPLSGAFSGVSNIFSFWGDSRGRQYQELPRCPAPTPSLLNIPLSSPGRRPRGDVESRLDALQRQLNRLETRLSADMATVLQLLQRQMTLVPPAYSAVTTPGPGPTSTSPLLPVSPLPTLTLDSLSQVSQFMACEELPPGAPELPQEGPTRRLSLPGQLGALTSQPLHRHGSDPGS
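Note: peak tail current of the secondary pulse compared with the same well before compound.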

| Compound | hERG current change (%, negative = inhibition) at 10uM |
| --- | --- |
| CC(C)(C)NC(=O)NCCc1ccccc1 | 11% |
| COc1ccccc1C(=O)NC(=O)CSc1nc(C)cs1 | 12% |
| c1ccc(C[C@H]2CNCCN2CC2(c3ccccc3)CC2)cc1 | -14.9% |
| CCN1C[C@]2(C)CC[C@H](OC)[C@]34C2[C@H](OC(C)=O)[C@@]2(OCO[C@@]25C[C@H](OC)[C@H]2C[C@]3(O)C5[C@H]2OC)[C@@H]14 | 39.8% |
| COc1ccc(N(CC(O)Cn2cnc3ccccc32)S(=O)(=O)c2ccc(C)cc2)cc1 (centres unmarked) | -58% |
| O=C(CN(c1ccccc1)S(=O)(=O)c1ccccc1)N1CCOCC1 | 4.9% |
| CCSc1ccc2c(c1)N(CCCN1CCN(C)CC1)c1ccccc1S2.O=C(O)CC(O)C(=O)O | -54.2% |
| CCOc1ccc(N2CC(C(=O)Nc3c(C)n(C)n(-c4ccccc4)c3=O)CC2=O)cc1 (centres unmarked) | 22.6% |
| COc1cc2nc(COc3ccc(C#N)cc3)n(CC#N)c(=O)c2cc1OC | -50.7% |
| O=C(COc1ccccc1)NCC1(N2CCCCC2)CCCCC1 | -30% |
| CCN(CC)S(=O)(=O)c1ccc(N2CCOCC2)c(NC(=O)COc2ccccc2)c1 | -11.1% |
| COc1ccc(N2CCN(C(=O)CCc3ccccc3)CC2)cc1 | -9.27% |
| O=C(Nc1oc2ccccc2c(=O)c1-c1ccc(Br)cc1)c1ccco1 | -52.5% |
| CCOC(=O)C1=C(O)/C(=C/c2ccc(OCC(=O)Nc3ccc(C)cc3)cc2)N=C1C | 10.6% |
| CCC1(C)Cc2ccccc2-c2nc(NCCO)n(-c3ccc(C)cc3)c(=O)c21 (centres unmarked) | -25.1% |
| CN1CC(C(=O)c2ccccc2)C(C(=O)c2ccccc2)C1 (centres unmarked) | -21.4% |
| CCCc1cnc(N2CCN(C(=O)c3ccc(F)cc3)CC2)nc1 | -43.1% |
| CC(Nc1nc(-c2ccccc2O)nc2ccccc12)c1ccccc1 (centres unmarked) | 5.73% |
| Cn1c(=O)n(C)c2cc(S(=O)(=O)Nc3ccc(F)cc3)ccc21 | 20.9% |
| CCOC(=O)C1CCN(C(=O)CCn2c(=O)c3cccn3c3cccnc32)CC1 | -33.2% |
| COc1ccc(-c2c(-c3cc(OC)cc(OC)c3)n(C)c3ccc(-c4ccc(S(N)(=O)=O)cc4)cc23)cc1 | 14.8% |
| Fc1ccc(-c2cn(-c3ccccc3)c3[n+]2CCS3)cc1.O.[Br-] | -45.3% |
| CCOC(=O)c1c(NC(=O)CN2CCCc3ccccc32)sc(C(C)=O)c1C | 5.24% |
| CCOc1cccc(CN2CCCC(C(=O)c3cccc(C(F)(F)F)c3)C2)c1O (centres unmarked) | -67.9% |

| Compound | hERG current change (%, negative = inhibition) at 10uM |
| --- | --- |
| CCOC(=O)c1c(NC(=O)c2ccc(Cl)cc2)csc1C | -0.689% |
| O=C(Nc1ccccc1Oc1cccnc1)C1CCCN(C/C=C/c2ccccc2)C1 (centres unmarked) | -76.9% |
| CCCCCCC(=O)Nc1ccc(C(=O)N2CCCC2)cc1 | 0.864% |
| O=C(CSc1nnc(-c2ccncc2)n1Cc1ccco1)c1ccc(Cl)cc1 | -46% |
| CCC(C)NC(=O)COC(=O)c1cccnc1Nc1ccccc1F (centres unmarked) | 8.21% |
| CC(=O)N1c2c(cc(Br)cc2S(=O)(=O)NCc2ccc(C)cc2)CC1C (centres unmarked) | -59.5% |
| Cc1n[nH]c(=S)n(NC(=O)CC(=O)Nn2c(=S)[nH]nc(C)c2=O)c1=O | 45.4% |
| Cc1cccc(OCC(=O)N2CCC3(CC2)CC(=O)c2ccccc2O3)c1 | -54.7% |
| CC1(C)CC(=O)c2cn3nc(C(F)(F)F)nc3nc2C1 | 4.21% |
| C/C=C/c1ccc(OCCn2nnc3ccccc32)c(OC)c1 | -2.9% |
| COc1ccc(/C=N/NC(=O)c2ccc(Br)cc2)cc1CN1CCOCC1 | -64.8% |
| O=C(O)CCCC(=O)OCCCCc1cccs1 | -2.23% |
| CC(C#N)(NC(=O)CN1CCN(S(=O)(=O)c2ccccc2C#N)CC1)C1CC1 (centres unmarked) | 2.51% |
| O=C(NCc1ccc(OC(F)(F)F)cc1)c1cc(-c2ccccc2)nn1CC1CC(c2cccnc2)=NO1 (centres unmarked) | -57.4% |
| S=c1oc(-c2ccncc2)nn1CCc1ccncc1 | 13% |
| COC(=O)c1c(NC(=O)c2ccccc2F)sc2c1C(C(=O)OC)CC2 (centres unmarked) | 9.38% |
| Cc1cccc(N2CCN(S(=O)(=O)c3c(C)[nH]c(C)c3C(=O)N3CCCC3)CC2C)c1 (centres unmarked) | -19.2% |
| C/C(=N\NC(=O)C1CCCN(S(=O)(=O)c2ccccc2)C1)c1ccccn1 (centres unmarked) | -20.8% |
| CCCc1ccc(OCc2ccc(C(=O)N3CCN(c4ccccn4)CC3)o2)c(OC)c1 | -56.5% |
| O=C(NCCc1ccccc1)/C(=N\O)c1ccccc1 | 7.7% |
| Cc1cc(C)cc(N(CC(=O)NC2CCCC2)C(=O)CNC(=O)c2cccs2)c1 | 18% |
| O=C(CCC(=O)c1ccc(Cl)s1)Nc1ncccc1O | -28.2% |
| Cc1cccc2nc(CSc3nnc(N)s3)cn12 | -9.23% |
